MITF inh: blocks human microphthalmia-associated transcription factor | O75030 | AlphaScreen MITF homodimerization, bead proximity signal | inhibition, % at 2.6 µM | hit rate 0.91% among 650,000 | AID 1259374; in the data active means inhibition above about 50%;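 further: 0% = vehicle wells with protein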
FBW7 activator: activators of human E3 ligase FBW7; Q969H0; AlphaScreen FBW7–phospho-cyclin E peptide binding, activator screen; normalized activity (activation), % at 26.1 µM; hit rate 0.13% among 650,000; AID 1259310; in the data active means normalized activity above about 1.9%;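 further: purified mutant Fbw7 with reduced substrate affinity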
Target sequence (Q969H0 whole entry, looked up): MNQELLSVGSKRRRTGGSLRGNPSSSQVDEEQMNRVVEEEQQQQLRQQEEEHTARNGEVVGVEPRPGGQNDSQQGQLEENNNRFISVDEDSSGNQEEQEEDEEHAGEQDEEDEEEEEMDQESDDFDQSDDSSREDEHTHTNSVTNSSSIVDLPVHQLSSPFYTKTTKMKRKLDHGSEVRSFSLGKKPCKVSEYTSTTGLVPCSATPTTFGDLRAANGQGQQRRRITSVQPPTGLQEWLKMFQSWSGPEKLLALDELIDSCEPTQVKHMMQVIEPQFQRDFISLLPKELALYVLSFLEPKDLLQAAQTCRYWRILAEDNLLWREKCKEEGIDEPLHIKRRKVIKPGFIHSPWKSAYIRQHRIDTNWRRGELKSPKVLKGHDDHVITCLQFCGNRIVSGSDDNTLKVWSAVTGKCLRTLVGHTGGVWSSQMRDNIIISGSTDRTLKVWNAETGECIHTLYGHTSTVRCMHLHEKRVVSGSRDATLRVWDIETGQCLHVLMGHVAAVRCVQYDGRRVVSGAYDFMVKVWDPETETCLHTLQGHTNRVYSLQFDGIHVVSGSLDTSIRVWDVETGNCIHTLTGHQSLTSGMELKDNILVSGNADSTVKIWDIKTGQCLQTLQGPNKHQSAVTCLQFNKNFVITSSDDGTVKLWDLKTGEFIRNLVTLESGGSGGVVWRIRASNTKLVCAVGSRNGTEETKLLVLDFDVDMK
TEAD-YAP inh: TEAD-YAP interaction inhibition; AID 1259422; inhibition, % at 9.12 µM; hit rate 1.4% among 640,000; HEK-TIYL cells, TEAD-Gal4/YAP UAS-luciferase luminescence; in the data active means inhibition above about 32%;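 further: 0% = median of test compound wells and 100% = reference inhibitor wells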
GPR151 activ: activators of human GPR151 | hit rate 1% among 650,000 | PathHunter beta-arrestin GPR151 cells, luminescence | Q8TDV0 | activation, % at 11.2 µM; in the data active means activation above about 4.9%;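 further: 0% = median of compound wells and 100% = cells with positive control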
MITF inh conf: human MITF inhibition, confirmation. shares compounds with MITF inh. AID 1259372. hit rate 16% among 4,700. AlphaScreen MITF homodimerization, biotin/His-MITF beads. inhibition, % at 2.6 µM;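 active means inhibition above a cutoff derived from the DMSO control wells, cut at about 28% in these data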;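 further: 0% = MITF dimer wells with DMSO only; inhibitors lower the bead chemiluminescence by keeping MITF from dimerizing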
AS interf DR: AlphaScreen optical interference, dose response counter-screen; AlphaScreen optical interference counterscreen, cell-free; AID 1259373; IC50, µM; hit rate 6% among 480; shares compounds with MITF inh; call rule not given here
AlphaScreen intf2: optically interferes with AlphaScreen signal | shares compounds with MITF inh | LysRS AlphaScreen counterscreen, signal interference, triplicate | inhibition, % at 2.6 µM | hit rate 7.6% among 4,700;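 active means inhibition above a cutoff derived from the DMSO control wells, cut at about 30% in these data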
Numbers without * were called inactive; / = no result shown. Most compounds without a hit are left out; they make up all but 3.5% or so of the library.

SMILES	MITF inh	FBW7 activator	TEAD-YAP inh	GPR151 activ	MITF inh conf	AlphaScreen intf2	others
O=C1C(=Cc2c([N+](=O)[O-])cc([N+](=O)[O-])cc2[N+](=O)[O-])C(=O)c2ccccc21	5	0	18	-2	/	/
COc1ccc2nc(CN3CCN(C(=O)C4CC4)CC3)[nH]c2c1	68*	0	-6	0	13	13
O=C(COc1ccc(Cl)cc1Cl)NCCCCO	1	0	-37	1	/	/
O=C(c1ccc2cncc(-c3cc4ccccc4o3)c2n1)N1CCN(c2ccccn2)CC1	6	-1	31	2	/	/
CCOC(=O)c1cc2c(c(CSc3nc4ccccc4c(=O)n3Cc3cccs3)c1)OCOC2	1	0	-9	1	/	/
O=C(CCc1ccco1)N1CCCCC1c1nc2ccccc2[nH]1 (centres undefined)	26	0	-13	-1	/	/
Brc1ccc(-c2nnc3sc(CN4CCCCC4)cn23)cc1	67*	1	-20	1	-2	-3
Cc1nnc2sc(SCc3ccc([N+](=O)[O-])cc3)nn2c1=O	-5	0	1	0	/	/
COc1ccccc1/C=C1\Sc2ccc(C(=O)N3CCOCC3)cc2N(C)C1=O	-9	0	1	-1	/	/
c1ccc(N2CCN(C3CCN(Cc4ccncc4)CC3)CC2)cc1	75*	0	9	0	10	17
COc1ccc(/C=C/C(=O)Nc2ncc(Cc3ccccc3)s2)cc1	4	0	-2	0	/	/
CN1C(=O)/C(=C2\SC(=Nc3ccc(F)cc3)NC2=O)c2cc(Br)ccc21	51*	0	1	2	3	-9
COc1cccc(CN2CCN(Cc3ccc(C)cc3)CC2)c1OC	76*	0	-4	0	-1	-2
COc1ccc(N2CCN(CCCNC(=O)Nc3ccc(C)cc3C)CC2)cc1	6	0	12	4	/	/
CCc1nc(NCC(C)C)c2nnn(Cc3ccccc3)c2n1	61*	0	-3	0	-6	-2
O=C(O)CCC(NCc1ccco1)C(=O)O (centres undefined)	62*	0	8	0	56*	9	AS interf DR=>6.8
O=C1CC(N2CCOCC2)C(=O)N1c1cc(C(F)(F)F)ccc1Cl (centres undefined)	88*	0	1	-1	-1	2
COc1ccccc1C(=O)NC1(C(F)(F)F)C(=O)Nc2c1c(=O)n(C)c(=O)n2C (centres undefined)	1	0	13	0	/	/
O=C(CN1CCN(Cc2nc(-c3cccs3)cs2)CC1)N1CCc2ccccc21	58*	0	-4	-1	-8	2
CCOC(=O)C1CCC/C1=N\NC(=O)CSCc1ccccc1Cl (centres undefined)	3	0	-1	0	/	/
CC1CCN(CCCNC(=O)C2CC(=O)N(CCc3ccccc3)C2)CC1 (centres undefined)	107*	0	2	-2	-9	-3
CCOC(=O)c1c(CSc2ccccc2)n(-c2ccccc2)c2cc(Br)c(OC)cc12	6	1	4	-1	/	/
O=C(/C=C/c1ccccc1Cl)NCCc1nc2ccccc2[nH]1	12	0	2	-1	/	/
CCOC(=O)c1c(N)sc(/C(C)=N\Nc2ccc([N+](=O)[O-])cc2)c1C	-9	0	-11	0	/	/
Cc1cnc(NCc2ccc3c(c2)OCO3)nc1Nc1ccc2c(c1)OCO2	-1	0	4	1	/	/
SMILES	MITF inh	FBW7 activator	TEAD-YAP inh	GPR151 activ	MITF inh conf	AlphaScreen intf2	others
CCOC(=O)c1ccccc1NC(=O)c1sc2ncn(Cc3ccccc3F)c(=O)c2c1C	3	0	6	1	/	/
O=C(NCCCn1ccnc1)C(=O)NCC1OCCCN1S(=O)(=O)c1ccccc1 (centres undefined)	66*	-1	-2	3	35*	45*
Nc1c(C(=O)O)sc2nc(C3CC3)cc(C(F)(F)F)c12	6	0	18	0	/	/
N#Cc1ccc(OCC(=O)Nc2cccc3c2C(=O)NC3=O)cc1	-5	0	-6	-1	/	/
O=C(c1ccc(S(=O)(=O)c2ccc(F)cc2)c([N+](=O)[O-])c1)N1CCC2(CC1)OCCO2	2	0	4	0	/	/
CCC(C)NC(=O)CN(Cc1ccc(F)cc1)S(=O)(=O)c1ccc(Cl)cc1 (centres undefined)	70*	0	0	0	-13	-6
Cc1cccc(C)c1OCCCCn1ccnc1	70*	0	6	0	-5	-4
O=C(c1ccc(F)cc1)N1CCN(Cc2ccccc2[N+](=O)[O-])CC1	55*	0	5	3	-14	-5
Cc1cc(OCCN2CCC(C)CC2)ccc1[N+](=O)[O-]	52*	0	-31	0	1	8
COc1ccc(S(=O)(=O)N(Cc2cc3ccc(C)cc3[nH]c2=O)CC2CCCO2)cc1 (centres undefined)	69*	0	12	-1	10	17
COc1cccc(/C=N/NC(=S)NC(C)C)c1	2	0	11	0	/	/
CCOC(=O)C1CCN(C2CC(=O)N(c3ccc(-c4nc5ccc(C)cc5s4)cc3)C2=O)CC1 (centres undefined)	10	0	-14	0	/	/
C=CCN(CC=C)CCCOc1ccc(C)cc1OC	55*	1	-2	-2	11	7
CC(=O)c1ccc(NC(=O)CN2CCC(O)(c3nccn3C)CC2)cc1	7	1	-18	0	/	/
CN1CCC(N(C)CC(O)COC(c2ccc(F)cc2)c2ccc(F)cc2)CC1 (centres undefined)	60*	0	3	-1	-11	4
Cc1ccc2oc(-c3cc(NC(=O)c4ccc(C)c([N+](=O)[O-])c4)ccc3O)nc2c1	13	0	4	-1	/	/
CCCOC(=O)C[n+]1csc2ccccc21	5	-1	10	0	/	/
Clc1ccc(CN2CCN(C3CCCCCC3)CC2)cc1	74*	1	-3	0	-5	3
CCOC(=O)c1sc2nc(SCc3cccc([N+](=O)[O-])c3)n(CC3CCCO3)c(=O)c2c1C (centres undefined)	-3	0	-3	0	/	/
CCCc1nc(SCC(N)=O)c2c(=O)n(C)c(=O)n(C)c2n1	11	0	7	1	/	/
Cc1ccc(NC(=O)c2sc(=S)n3c2[nH]c(=O)c2ccccc23)cc1Cl	8	0	-3	0	/	/
CN(Cc1ccccc1)S(=O)(=O)c1cc(C(=O)Nc2ccccc2C(F)(F)F)ccc1F	0	0	0	0	/	/
Cc1cccc(NC(=O)CNCc2cccnc2)c1C	83*	0	-4	0	5	11
CCOC(=O)C1CCN(Cc2ccc(C(F)(F)F)cc2)CC1	51*	0	2	1	-1	9
Cc1nnc(SCc2nc3ccccc3[nH]2)n1C	74*	0	5	0	13	16
COc1ccccc1COCC(O)CNCCCN(C)C (centres undefined)	56*	0	5	0	-9	-6
CCN1C(C(=O)c2ccccc2)=C(NC(=O)c2ccc(C)cc2)c2ccccc2S1(=O)=O	54*	0	-1	-1	-1	0
N#CC(C#N)=Cc1cccn1-c1ccc(C(=O)O)cc1	63*	0	-3	0	61*	4	AS interf DR=>6.5
Cc1cc(N2CCCCC2)nc2ccc(NC(=O)c3cccnc3)cc12	53*	1	-6	0	-7	0

Screening results: PubChem, The Scripps Research Institute Molecular Screening Center
